Test in all cases: DAPPL (digital affinity profiling via proximity ligation, sequencing); 10 mM Tris-HCl pH 7.5, 50 mM NaCl, 1 mM DTT, 4% glycerol, room temperature, 30 min; GST-TFs on glutathione beads, 16-mer random dsDNA library, 0.1% formaldehyde crosslink after washing; high values mean tight binding
One test concerns the target T1, FLI1 (Homo sapiens, UniProt Q01543 1-452).
T1 sequence: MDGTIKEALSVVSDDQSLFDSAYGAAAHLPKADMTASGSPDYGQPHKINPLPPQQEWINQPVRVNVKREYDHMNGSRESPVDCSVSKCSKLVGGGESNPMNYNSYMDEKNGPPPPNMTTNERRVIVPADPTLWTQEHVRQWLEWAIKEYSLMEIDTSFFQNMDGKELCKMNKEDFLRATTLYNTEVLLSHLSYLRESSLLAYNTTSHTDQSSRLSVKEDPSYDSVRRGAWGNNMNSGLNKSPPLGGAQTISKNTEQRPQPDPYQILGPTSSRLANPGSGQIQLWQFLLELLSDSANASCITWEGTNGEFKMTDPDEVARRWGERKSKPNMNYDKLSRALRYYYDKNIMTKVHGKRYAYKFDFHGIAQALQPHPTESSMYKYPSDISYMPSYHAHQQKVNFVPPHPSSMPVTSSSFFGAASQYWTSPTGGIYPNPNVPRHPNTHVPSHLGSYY
Conditions: protein: recombinant; tags: N-terminal GST; dsDNA, one strand shown. An outline of the steps:
(§1)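 Beads coated with glutathione captured GST-fused human transcription factors that had been expressed in yeast, and the factors were then given DNA barcodes and pooled with a tag-only sample. The pools were incubated with 200 nmole of a random double-stranded 16-mer DNA library in Tris/NaCl/DTT/glycerol buffer for 30 min at room temperature, washed, crosslinked with 0.1% formaldehyde and proximity-ligated with BsaI/T4 ligase at 37 °C for 1 h. PCR amplification and Illumina NextSeq500 sequencing came last. Binding signal is each hexamer's read frequency for a factor divided by its frequency for the tag-only sample.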

The next test concerns the target T2, ELK1 (Homo sapiens, UniProt P19419 1-428).
T2 sequence: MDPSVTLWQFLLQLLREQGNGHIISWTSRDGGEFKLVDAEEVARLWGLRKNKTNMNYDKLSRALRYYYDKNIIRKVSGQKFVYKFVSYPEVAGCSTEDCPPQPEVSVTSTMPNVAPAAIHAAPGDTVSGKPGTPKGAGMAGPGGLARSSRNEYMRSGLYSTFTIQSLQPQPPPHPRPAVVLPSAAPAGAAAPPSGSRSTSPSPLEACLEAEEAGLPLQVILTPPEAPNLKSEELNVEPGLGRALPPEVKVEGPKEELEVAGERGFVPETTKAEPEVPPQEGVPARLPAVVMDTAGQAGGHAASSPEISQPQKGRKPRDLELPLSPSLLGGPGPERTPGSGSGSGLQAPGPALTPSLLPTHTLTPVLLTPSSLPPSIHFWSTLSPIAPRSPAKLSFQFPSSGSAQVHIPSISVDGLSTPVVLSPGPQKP
Conditions: protein: recombinant; tags: N-terminal GST; dsDNA, one strand shown. An outline of the steps: as §1

In another test the target is T3, GABPA (Homo sapiens, UniProt Q06546 1-454).
T3 sequence: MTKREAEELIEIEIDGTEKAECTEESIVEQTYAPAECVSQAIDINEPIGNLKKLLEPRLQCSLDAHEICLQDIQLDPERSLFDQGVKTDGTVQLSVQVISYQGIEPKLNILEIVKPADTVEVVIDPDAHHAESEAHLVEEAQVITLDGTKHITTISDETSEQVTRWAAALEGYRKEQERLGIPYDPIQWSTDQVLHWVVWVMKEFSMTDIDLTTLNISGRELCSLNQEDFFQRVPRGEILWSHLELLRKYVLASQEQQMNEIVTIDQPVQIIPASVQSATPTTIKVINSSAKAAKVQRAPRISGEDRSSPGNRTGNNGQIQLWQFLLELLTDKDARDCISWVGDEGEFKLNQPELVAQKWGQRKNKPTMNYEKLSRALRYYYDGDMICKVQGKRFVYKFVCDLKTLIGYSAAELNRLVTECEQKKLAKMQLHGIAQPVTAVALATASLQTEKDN
Conditions: protein: recombinant; tags: N-terminal GST; dsDNA, one strand shown. An outline of the steps:
as §1

A further test concerns the target T4, ERG (Homo sapiens, UniProt P11308 1-479).
T4 sequence: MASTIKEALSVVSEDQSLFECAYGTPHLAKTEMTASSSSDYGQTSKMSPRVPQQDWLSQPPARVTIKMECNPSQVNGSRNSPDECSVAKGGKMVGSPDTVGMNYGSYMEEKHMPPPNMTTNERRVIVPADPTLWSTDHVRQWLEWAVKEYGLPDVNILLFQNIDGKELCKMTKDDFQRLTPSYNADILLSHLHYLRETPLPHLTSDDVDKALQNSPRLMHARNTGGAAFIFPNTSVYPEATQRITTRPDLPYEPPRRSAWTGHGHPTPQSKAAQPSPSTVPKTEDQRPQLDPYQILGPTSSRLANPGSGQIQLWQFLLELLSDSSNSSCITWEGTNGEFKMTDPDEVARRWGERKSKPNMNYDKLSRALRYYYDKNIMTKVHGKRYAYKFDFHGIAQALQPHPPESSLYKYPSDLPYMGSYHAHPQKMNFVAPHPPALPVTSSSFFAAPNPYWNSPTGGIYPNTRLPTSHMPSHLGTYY
The following applies: protein: recombinant; tags: N-terminal GST; dsDNA, one strand shown. An outline of the steps: as §1

The next test deals with ELF1 (Homo sapiens, UniProt P32519 1-619). Conditions: protein: recombinant; tags: N-terminal GST; dsDNA, one strand shown. An outline of the steps: as §1
Chain of ELF1 (P32519 whole entry): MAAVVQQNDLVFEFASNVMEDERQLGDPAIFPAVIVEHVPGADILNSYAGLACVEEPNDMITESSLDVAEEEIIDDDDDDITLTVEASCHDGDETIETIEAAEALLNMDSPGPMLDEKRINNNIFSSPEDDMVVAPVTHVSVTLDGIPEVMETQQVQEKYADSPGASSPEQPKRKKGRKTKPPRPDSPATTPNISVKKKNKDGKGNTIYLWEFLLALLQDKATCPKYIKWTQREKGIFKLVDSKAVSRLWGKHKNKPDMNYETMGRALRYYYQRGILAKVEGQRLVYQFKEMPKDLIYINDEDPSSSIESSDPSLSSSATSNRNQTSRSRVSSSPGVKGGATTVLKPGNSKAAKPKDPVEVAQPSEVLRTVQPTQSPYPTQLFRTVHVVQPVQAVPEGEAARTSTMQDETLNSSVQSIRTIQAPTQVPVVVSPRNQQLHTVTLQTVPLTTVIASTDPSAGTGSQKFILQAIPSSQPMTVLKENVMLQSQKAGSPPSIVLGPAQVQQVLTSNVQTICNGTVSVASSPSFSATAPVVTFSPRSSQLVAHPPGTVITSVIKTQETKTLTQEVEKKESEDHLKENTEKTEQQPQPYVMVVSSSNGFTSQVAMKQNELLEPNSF
Another test deals with T5, EHF (Homo sapiens, UniProt Q9NZC4 1-300).
T5 sequence: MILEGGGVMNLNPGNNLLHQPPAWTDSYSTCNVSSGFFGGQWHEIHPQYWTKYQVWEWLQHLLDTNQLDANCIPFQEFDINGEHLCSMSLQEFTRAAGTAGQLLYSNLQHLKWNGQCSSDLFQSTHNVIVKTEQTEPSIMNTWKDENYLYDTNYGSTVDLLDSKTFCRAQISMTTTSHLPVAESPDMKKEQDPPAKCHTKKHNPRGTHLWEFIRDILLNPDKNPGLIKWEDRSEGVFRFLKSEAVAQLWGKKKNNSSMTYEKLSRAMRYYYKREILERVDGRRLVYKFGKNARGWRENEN
The following applies: protein: recombinant; tags: N-terminal GST; dsDNA, one strand shown. An outline of the steps:
as §1

The next test concerns the target SPI1 (Homo sapiens, UniProt P17947 1-270). Conditions: protein: recombinant; tags: N-terminal GST; dsDNA, one strand shown. An outline of the steps:
as §1

Another test concerns the target SPIB (Homo sapiens, UniProt Q01892 1-262). Conditions: protein: recombinant; tags: N-terminal GST; dsDNA, one strand shown. An outline of the steps: as §1
The target in a further test is T6, ELK3 (Homo sapiens, UniProt P41970 1-407).
T6 sequence: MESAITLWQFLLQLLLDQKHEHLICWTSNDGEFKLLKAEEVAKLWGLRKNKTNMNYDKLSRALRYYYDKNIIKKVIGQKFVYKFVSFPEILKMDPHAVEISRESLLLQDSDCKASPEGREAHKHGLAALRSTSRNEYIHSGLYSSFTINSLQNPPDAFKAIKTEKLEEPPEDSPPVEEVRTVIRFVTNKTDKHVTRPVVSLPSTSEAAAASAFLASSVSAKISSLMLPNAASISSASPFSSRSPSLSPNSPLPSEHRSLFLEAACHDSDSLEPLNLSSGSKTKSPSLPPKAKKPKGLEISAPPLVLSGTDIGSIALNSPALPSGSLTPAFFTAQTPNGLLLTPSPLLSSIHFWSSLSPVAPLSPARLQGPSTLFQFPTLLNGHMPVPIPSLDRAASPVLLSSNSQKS
Conditions: protein: recombinant; tags: N-terminal GST; dsDNA, one strand shown. An outline of the steps: as §1

The target of a further test is T7, FEV (Homo sapiens, UniProt Q99581 1-238).
T7 sequence: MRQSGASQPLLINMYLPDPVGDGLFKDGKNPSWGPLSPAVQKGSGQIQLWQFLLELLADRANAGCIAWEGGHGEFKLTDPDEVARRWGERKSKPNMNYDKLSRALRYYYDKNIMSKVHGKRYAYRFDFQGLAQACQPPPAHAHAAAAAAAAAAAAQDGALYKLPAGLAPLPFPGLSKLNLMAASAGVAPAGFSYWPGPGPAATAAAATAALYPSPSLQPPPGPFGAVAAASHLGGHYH
Conditions: protein: recombinant; tags: N-terminal GST; dsDNA, one strand shown. An outline of the steps: as §1

Another test has as its target ETV5 (Homo sapiens, UniProt P41161 1-510). The following applies: protein: recombinant; tags: N-terminal GST; dsDNA, one strand shown. An outline of the steps:
as §1

The target in a further test is HSF1 (Homo sapiens, UniProt Q00613 1-529). The following applies: protein: recombinant; tags: N-terminal GST; chain copies: 3; dsDNA, one strand shown. An outline of the steps:
as §1

Another test has as its target T8, SPIC (Homo sapiens, UniProt Q8N5J4 1-248).
T8 sequence: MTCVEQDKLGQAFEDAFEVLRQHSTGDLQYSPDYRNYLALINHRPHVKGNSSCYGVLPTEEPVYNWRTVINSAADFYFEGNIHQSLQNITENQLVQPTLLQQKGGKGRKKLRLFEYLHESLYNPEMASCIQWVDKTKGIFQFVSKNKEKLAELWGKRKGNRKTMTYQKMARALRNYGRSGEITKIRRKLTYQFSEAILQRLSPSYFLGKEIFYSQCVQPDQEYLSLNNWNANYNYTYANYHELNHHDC
The following applies: protein: recombinant; tags: N-terminal GST; dsDNA, one strand shown. An outline of the steps: as §1

The target in a further test is ELF4 (Homo sapiens, UniProt Q99607 1-663). Conditions: protein: recombinant; tags: N-terminal GST; dsDNA, one strand shown. An outline of the steps:
as §1

The next test addresses T9, ETV2 (Homo sapiens, UniProt O00321 1-342).
T9 sequence: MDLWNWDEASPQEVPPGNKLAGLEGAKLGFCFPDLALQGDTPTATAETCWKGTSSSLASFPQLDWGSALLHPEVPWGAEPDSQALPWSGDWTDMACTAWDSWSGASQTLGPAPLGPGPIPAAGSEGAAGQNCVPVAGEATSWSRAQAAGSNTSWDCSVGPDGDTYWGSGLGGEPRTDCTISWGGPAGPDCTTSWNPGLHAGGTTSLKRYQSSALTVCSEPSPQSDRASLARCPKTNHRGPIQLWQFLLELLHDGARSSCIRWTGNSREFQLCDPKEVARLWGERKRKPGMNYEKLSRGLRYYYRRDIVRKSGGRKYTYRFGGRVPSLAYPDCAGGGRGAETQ
Conditions: protein: recombinant; tags: N-terminal GST; dsDNA, one strand shown. An outline of the steps:
as §1

The target in a further test is CRX (Homo sapiens, UniProt O43186 1-299). Conditions: protein: recombinant; tags: N-terminal GST; dsDNA, one strand shown. An outline of the steps: as §1
Chain of CRX (O43186 whole entry): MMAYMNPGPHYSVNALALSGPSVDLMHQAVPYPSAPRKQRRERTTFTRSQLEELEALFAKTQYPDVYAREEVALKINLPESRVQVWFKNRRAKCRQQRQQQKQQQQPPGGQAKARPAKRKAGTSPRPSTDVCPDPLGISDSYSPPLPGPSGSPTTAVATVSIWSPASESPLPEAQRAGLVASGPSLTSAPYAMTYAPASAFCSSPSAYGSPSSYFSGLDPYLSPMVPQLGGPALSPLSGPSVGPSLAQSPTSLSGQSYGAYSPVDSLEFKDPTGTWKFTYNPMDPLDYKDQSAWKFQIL
For another test, the target named is ETV1 (Homo sapiens, UniProt P50549 1-477). Conditions: protein: recombinant; tags: N-terminal GST; dsDNA, one strand shown. An outline of the steps: as §1
Chain of ETV1 (P50549 whole entry): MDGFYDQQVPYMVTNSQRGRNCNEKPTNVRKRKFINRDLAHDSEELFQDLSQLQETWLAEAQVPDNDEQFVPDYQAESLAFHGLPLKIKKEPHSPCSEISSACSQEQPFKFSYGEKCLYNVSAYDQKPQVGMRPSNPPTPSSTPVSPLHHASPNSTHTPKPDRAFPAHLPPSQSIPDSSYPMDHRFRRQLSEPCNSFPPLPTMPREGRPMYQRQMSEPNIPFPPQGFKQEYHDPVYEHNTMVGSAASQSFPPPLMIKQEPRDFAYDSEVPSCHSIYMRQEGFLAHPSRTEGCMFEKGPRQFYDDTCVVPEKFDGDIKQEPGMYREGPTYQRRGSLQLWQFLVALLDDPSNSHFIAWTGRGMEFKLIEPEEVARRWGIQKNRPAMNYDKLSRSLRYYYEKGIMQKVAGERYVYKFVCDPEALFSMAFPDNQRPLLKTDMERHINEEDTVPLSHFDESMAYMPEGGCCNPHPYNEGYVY

Our source for the binding signal values is paper PMC7862700, “An all-to-all approach to the identification of sequence-specific readers for epigenetic DNA modifications on cytosine”.

Chain of HSF1 (Q00613 whole entry): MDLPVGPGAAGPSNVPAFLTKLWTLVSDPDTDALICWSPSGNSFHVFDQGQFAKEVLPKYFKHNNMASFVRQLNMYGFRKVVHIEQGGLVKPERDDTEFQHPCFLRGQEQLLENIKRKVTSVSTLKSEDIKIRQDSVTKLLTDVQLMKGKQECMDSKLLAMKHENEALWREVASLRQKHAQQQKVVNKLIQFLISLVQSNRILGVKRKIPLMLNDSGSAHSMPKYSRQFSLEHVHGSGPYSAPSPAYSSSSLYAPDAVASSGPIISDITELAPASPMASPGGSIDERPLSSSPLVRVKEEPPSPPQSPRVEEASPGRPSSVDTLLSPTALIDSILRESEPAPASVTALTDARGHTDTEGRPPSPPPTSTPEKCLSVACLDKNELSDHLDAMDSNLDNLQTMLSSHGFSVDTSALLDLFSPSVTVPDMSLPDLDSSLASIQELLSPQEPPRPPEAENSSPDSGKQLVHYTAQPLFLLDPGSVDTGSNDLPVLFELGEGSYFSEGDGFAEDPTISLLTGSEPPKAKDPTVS
Chain of SPIB (Q01892 whole entry): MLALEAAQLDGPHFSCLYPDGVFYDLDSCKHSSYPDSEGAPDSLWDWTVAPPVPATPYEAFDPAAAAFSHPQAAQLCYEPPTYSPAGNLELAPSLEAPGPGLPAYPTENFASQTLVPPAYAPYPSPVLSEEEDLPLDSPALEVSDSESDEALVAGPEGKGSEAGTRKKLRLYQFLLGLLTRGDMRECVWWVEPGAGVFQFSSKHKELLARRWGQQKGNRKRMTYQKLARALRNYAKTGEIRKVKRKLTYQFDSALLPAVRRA
Chain of ELF4 (Q99607 whole entry): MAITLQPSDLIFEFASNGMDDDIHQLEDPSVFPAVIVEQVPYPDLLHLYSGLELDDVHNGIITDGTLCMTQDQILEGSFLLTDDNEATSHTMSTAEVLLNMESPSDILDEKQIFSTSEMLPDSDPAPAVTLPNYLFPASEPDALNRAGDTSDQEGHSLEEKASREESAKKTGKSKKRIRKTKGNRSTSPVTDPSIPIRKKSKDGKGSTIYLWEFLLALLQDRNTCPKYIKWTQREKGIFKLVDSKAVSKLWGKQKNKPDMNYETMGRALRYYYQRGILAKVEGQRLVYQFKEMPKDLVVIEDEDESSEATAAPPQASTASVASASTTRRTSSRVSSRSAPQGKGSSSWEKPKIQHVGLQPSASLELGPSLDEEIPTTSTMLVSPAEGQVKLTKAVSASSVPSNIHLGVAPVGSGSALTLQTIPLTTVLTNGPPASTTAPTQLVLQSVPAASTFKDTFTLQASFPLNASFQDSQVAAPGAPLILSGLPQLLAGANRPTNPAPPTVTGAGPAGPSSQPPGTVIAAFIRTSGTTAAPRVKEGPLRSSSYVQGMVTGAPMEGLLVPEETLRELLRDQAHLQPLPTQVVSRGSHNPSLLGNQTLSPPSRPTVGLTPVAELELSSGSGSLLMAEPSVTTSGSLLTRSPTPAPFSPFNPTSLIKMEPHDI
Chain of ETV5 (P41161 whole entry): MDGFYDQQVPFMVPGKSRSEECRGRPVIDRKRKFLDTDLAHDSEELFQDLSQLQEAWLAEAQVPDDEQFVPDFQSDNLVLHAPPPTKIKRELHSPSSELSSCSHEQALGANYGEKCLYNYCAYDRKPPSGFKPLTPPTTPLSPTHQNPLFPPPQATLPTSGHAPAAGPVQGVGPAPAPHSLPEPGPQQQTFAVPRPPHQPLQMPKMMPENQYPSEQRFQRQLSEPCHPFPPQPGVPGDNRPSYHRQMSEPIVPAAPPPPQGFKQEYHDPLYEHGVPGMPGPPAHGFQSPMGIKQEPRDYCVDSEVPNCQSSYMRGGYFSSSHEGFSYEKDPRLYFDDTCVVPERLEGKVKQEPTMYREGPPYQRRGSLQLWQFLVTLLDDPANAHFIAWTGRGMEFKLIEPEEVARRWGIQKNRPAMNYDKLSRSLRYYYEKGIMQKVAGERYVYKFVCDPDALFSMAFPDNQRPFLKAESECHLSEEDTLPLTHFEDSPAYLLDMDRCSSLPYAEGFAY

Consider GTACTA, for which the binding signal in the test with FLI1 was 1.16 fold enrichment (6-mer frequency, TF over GST control); in the test with ELK1 it was 1.06 fold enrichment (6-mer frequency, TF over GST control); with GABPA, 1.12 fold enrichment (6-mer frequency, TF over GST control); with ERG it was 1.07 fold enrichment (6-mer frequency, TF over GST control); with ELF1, 1.19 fold enrichment (6-mer frequency, TF over GST control); with EHF, 1.14 fold enrichment (6-mer frequency, TF over GST control). Besides, the binding signal is 1.02 fold enrichment (6-mer frequency, TF over GST control) with SPI1; 1.1 fold enrichment (6-mer frequency, TF over GST control) in the test with SPIB; 1.02 fold enrichment (6-mer frequency, TF over GST control) in the test with ELK3; 1.12 fold enrichment (6-mer frequency, TF over GST control) with FEV; 1.14 fold enrichment (6-mer frequency, TF over GST control) with ETV5; 1.15 fold enrichment (6-mer frequency, TF over GST control) with HSF1. Besides, the binding signal in the test with SPIC was 1.11 fold enrichment (6-mer frequency, TF over GST control); with ELF4 it was 1.08 fold enrichment (6-mer frequency, TF over GST control); with ETV2 it was 1.21 fold enrichment (6-mer frequency, TF over GST control); in the test with CRX, 1.12 fold enrichment (6-mer frequency, TF over GST control); with ETV1, 1.13 fold enrichment (6-mer frequency, TF over GST control).
